Compound activity: PubChem, National Center for Advancing Translational Sciences (NCATS)
ELG1 DNA repair = ELG1-dependent DNA repair inhibition. HEK293T ELG1-luciferase reporter, luminescence, 16 h; DNA damage induced by 5-fluorouridine. Potency, µM (top dose mostly 46.1 µM), actives largely listed as inhibitors. actives 2.3% (n = 330,000). AID 504467; further: nearly all actives have a fitted effect of over 55% in size
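In this reporter screen, reduction of luminescence relative to DMSO vehicle indicated activity. Compounds and 5-fluorouridine were added together to 2,000 cells per well, incubated for 16 hr at 37 °C, then developed with ONE-Glo.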
Nrf2 activator = activates Nrf2 signaling; Potency, µM (highest dose often 46.1 µM), actives largely listed as activators; actives 0.31% (n = 410,000); AREc32 ARE-luciferase reporter (MCF7-derived line), luminescence, 24 h; further: nearly all actives have a fitted effect of over 65% in size
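Cells of the AREc32 ARE-luciferase line are plated in OPTI-MEM containing 5% FBS and left overnight at 37 deg C. Compounds are pinned in, incubation continues 24 hr, and firefly luciferase signal is then measured.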
A549 viability = counter-screen for Nrf2 inhibitors: cytotoxicity in A549 cells; A549 ARE-Fluc cells, CellTiter-Fluor viability, 18-24 h; Potency, µM (highest dose often 46 µM), actives largely listed as inhibitors; actives 0.16% (n = 390,000); AID 504648
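Cytotoxicity counterscreen: CellTiter-Fluor fluorescence was measured in A549 ARE_Fluc cells after 18-24 h of compound exposure in a concentration series. The subsequent BugLite luminescent read reports ARE-luciferase activity.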
mIDH1 inhibitor = human IDH1 R132H inhibition | O75874 | IDH1-R132H enzyme, NADPH consumption, diaphorase/resazurin fluorescence | Potency, µM (top dose mostly 76.6 µM), hits mostly inhibitors | actives 0.093% (n = 390,000) | AID 602179; further: nearly all actives have a fitted effect of over 65% in size
Target sequence (O75874 whole entry R132H, stated change not applied): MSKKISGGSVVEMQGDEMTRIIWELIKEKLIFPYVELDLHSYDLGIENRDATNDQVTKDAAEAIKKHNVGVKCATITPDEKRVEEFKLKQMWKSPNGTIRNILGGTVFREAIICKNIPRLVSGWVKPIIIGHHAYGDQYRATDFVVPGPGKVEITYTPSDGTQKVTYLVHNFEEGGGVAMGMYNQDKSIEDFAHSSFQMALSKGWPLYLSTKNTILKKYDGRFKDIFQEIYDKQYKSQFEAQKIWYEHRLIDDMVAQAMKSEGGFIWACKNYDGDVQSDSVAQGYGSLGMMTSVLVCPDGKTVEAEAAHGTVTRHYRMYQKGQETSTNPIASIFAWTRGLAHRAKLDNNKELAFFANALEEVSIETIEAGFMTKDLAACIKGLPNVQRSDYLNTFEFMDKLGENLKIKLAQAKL
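IDH1-R132H (0.5 ug/mL) preincubated 30 min with compound, then NADPH (0.016 mM) and alpha-KG (2 mM) added; 80 min at RT, pH 7.5. Remaining NADPH coupled via diaphorase/resazurin to fluorescence (540/590 nm); concentration-response curves normalized to no-enzyme control.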
Nrf2 block = Nrf2 pathway inhibition | actives 2.1% (n = 360,000) | Potency, µM (highest dose often 46 µM), usual class: inhibitors | A549 ARE-Fluc reporter, luciferase luminescence, 18-24 h; further: nearly all actives have a fitted effect of over 60% in size
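In this cell-based qHTS, ARE-driven firefly luciferase in A549 cells reports Nrf2 activity; the luminescent signal after BugLite lysis is the measured value, with a prior CellTiter-Fluor read for cell health.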
Numbers stand for hits. An excerpt weighted towards active compounds, which were near 3.8% of everything screened. The call rests on the fitted dose curve; in most records, active means well fitted curve in the direction sought with a large enough effect; inconclusive means small, poorly fitted or top-dose-only effect, or another doubt; inactive means no such curve, though single readings can be large; an effect the other way counts as inactive or inconclusive.

`O=C(O)c1ccccc1NS(=O)(=O)c1cccc(N=Nc2c(O)[nH]c(=S)[nH]c2=O)c1` gave ELG1 DNA repair inactive, Nrf2 activator inactive, A549 viability inconclusive, mIDH1 inhibitor inactive and Nrf2 block inactive.
C/C(=N\Nc1ccccc1)c1c(O)n(-c2ccccc2)c(=O)[nH]c1=O was read as ELG1 DNA repair inconclusive, Nrf2 activator inactive, A549 viability inactive, mIDH1 inhibitor inactive and Nrf2 block inactive.
Screening O=C(N/N=C\c1ccc(COc2ccc([N+](=O)[O-])cc2)o1)c1cccc(Cl)c1 returned ELG1 DNA repair inconclusive, Nrf2 activator inactive, A549 viability inactive, mIDH1 inhibitor inactive and Nrf2 block inconclusive.
Screening CC(C)(O)/C=C/C(=O)C(C)(O)C1C(O)CC2(C)C3CC=C4C(C=C(O)C(=O)C4(C)C)C3(C)C(=O)CC12C (stereo unspecified) returned Nrf2 activator inactive, A549 viability 2.31µM, mIDH1 inhibitor inactive and Nrf2 block 1.46µM.
`O=C1C(=O)c2ccccc2-c2ccccc21` gave ELG1 DNA repair 7.31µM, Nrf2 activator inactive, A549 viability inconclusive, mIDH1 inhibitor inactive and Nrf2 block 18.4µM.
For O=C(Cc1coc2cc3c(cc12)CCC3)OCC(=O)N1CCCC1=O the results were ELG1 DNA repair inactive, Nrf2 activator inactive, A549 viability inactive, mIDH1 inhibitor inactive and Nrf2 block inconclusive.
For S=P(c1ccccc1)(c1ccccc1)c1c[nH]c2ccccc12 the results were A549 viability inactive and Nrf2 block inactive.
Screening Cc1cc(N2CCCCC2)nc2ccc(NC(=O)/C=C/c3ccc(OC(C)C)cc3)cc12 returned Nrf2 activator inactive, A549 viability inactive, mIDH1 inhibitor inactive and Nrf2 block inconclusive.
CCOc1ccc(CCNC(=O)c2cc3c(-c4cccc(OC)c4)nn(C)c3s2)cc1OCC was read as Nrf2 activator inactive, A549 viability inactive, mIDH1 inhibitor inactive and Nrf2 block 18µM.
C/C(CC(c1ccccc1)c1c(O)c2ccccc2oc1=O)=N\Nc1ccc([N+](=O)[O-])cc1[N+](=O)[O-] (stereo unspecified) was read as ELG1 DNA repair inactive, Nrf2 activator inactive, A549 viability inconclusive, mIDH1 inhibitor inactive and Nrf2 block 23.1µM.
For Cn1c(=O)oc2cc(NC(=O)CCl)ccc21 the results were ELG1 DNA repair inconclusive, Nrf2 activator 7.94µM, A549 viability inactive, mIDH1 inhibitor inactive and Nrf2 block inconclusive.
`COCCNC(=O)N1[C@H]2CC[C@@H]1C(C(=O)OC)=C(c1ccc(-c3ccccc3)c(F)c1)C2` gave ELG1 DNA repair inactive, Nrf2 activator inactive, A549 viability inactive, mIDH1 inhibitor inactive and Nrf2 block 18.4µM.
For Cc1cc(C)cc(NC(=O)Cn2c(=O)oc3cc(S(=O)(=O)N4CC(C)CC(C)C4)ccc32)c1 (stereo unspecified) the results were ELG1 DNA repair inconclusive, Nrf2 activator inactive, A549 viability inactive, mIDH1 inhibitor inactive and Nrf2 block inconclusive.
`CC[C@@H](C(=O)[C@@H](C)[C@@H](O)[C@H](C)[C@@H]1O[C@@H]([C@@H](CC)C(=O)O)CC[C@@H]1C)[C@H]1O[C@]2(C=C[C@@H](O)[C@]3(CC[C@@](C)([C@H]4CC[C@](O)(CC)[C@H](C)O4)O3)O2)[C@H](C)C[C@@H]1C` gave Nrf2 activator inactive, A549 viability 4.6µM, mIDH1 inhibitor inactive and Nrf2 block 1.5µM.
`COC(=O)C1=C(c2ccc(-c3ccccc3)c(F)c2)C[C@@H]2CC[C@H]1N2C(=O)NCC1CC1` gave ELG1 DNA repair inactive, Nrf2 activator inactive, A549 viability inconclusive, mIDH1 inhibitor inactive and Nrf2 block 13µM.
